High-throughput results: PubChem, National Center for Advancing Translational Sciences (NCATS)
KCNH2 WT inh = qHTS for Inhibitors of KCHN2 3.1: Wildtype qHTS; U2OS, BacMam KCNH2, thallium flux FluxOr; active compounds read low; activity change, % at 1.84 µM; 0.37% of 340,000 active; AID 720551, 2013;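 active = maximum activity change below -70%; inconclusive = maximum activity change between -70% and -50%; inactive = maximum activity change above -50%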
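U2OS cells were transduced with wild-type KCNH2 virus (2.03 x 10^8 / mL) for 4 h at room temperature, then cultured overnight at 37 C. Thallium flux was read with FluxOr dye. Rate constants were normalized to DMSO controls.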
KCNH2 3.1 inh = qHTS for Inhibitors of KCHN2 3.1: Mutant qHTS. Potassium voltage-gated channel subfamily H member 2, brain isoform KCNH2 3.1 (human). U2OS KCNH2 3.1, thallium flux FluxOr; active compounds read low. activity change, % (tested at about 1.8 µM). 0.95% of 340,000 active. AID 720553, 2013;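 active = maximum activity change below -70%; inconclusive = maximum activity change from -70% to -50%; inactive = maximum activity change above -50%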;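 note: thallium influx rate constant from kinetic fluorescence after stimulation buffer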
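Steps: virus added to U2OS suspension (4 h, RT, dark); medium with 10% FBS added, cells plated, 37 C overnight; FluxOr/Red40 loading buffer 45 min RT; stimulation buffer, 2 min kinetic read; rate constant normalized.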
Akt phos inh = HTS Assay for Inhibitors of Akt Phophorylation: Primary Screen; Neuro2A IGF-stimulated pAkt S473 HTRF, 20 min; active compounds read low; 0.32% of 360,000 active; AID 651550, 2012; activity change, % for hits at 50 µM; in the data active = activity change below about -80%; inconclusive = mostly about -51% to -80%
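Neuro2A cells in DMEM with 0.5% FBS, overnight at 37 deg C, given compound at single 50 µM final, then IGF (6 nM final) for 20 min at 37 deg C. Lysed; phospho-Akt Ser473 by HTRF after 24 h, 665/615 ratio.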
RXFP1 antag = qHTS Assay for Antagonists of the Relaxin Receptor RXFP1; 0.59% of 350,000 active; HEK293-RXFP1, relaxin-stimulated cAMP HTRF, 30 min; active compounds read low; activity change, negative = inhibition, % at 57.5 µM; AID 1259400, 2018; Relaxin receptor 1 (Homo sapiens), Q9HBX9;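 active = activity change of -60% or lower, but not beyond a set lower limit; inconclusive = change between -60% and -40%, or beyond the set limit; inactive = change above -40%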
Target sequence (Q9HBX9 whole entry, looked up): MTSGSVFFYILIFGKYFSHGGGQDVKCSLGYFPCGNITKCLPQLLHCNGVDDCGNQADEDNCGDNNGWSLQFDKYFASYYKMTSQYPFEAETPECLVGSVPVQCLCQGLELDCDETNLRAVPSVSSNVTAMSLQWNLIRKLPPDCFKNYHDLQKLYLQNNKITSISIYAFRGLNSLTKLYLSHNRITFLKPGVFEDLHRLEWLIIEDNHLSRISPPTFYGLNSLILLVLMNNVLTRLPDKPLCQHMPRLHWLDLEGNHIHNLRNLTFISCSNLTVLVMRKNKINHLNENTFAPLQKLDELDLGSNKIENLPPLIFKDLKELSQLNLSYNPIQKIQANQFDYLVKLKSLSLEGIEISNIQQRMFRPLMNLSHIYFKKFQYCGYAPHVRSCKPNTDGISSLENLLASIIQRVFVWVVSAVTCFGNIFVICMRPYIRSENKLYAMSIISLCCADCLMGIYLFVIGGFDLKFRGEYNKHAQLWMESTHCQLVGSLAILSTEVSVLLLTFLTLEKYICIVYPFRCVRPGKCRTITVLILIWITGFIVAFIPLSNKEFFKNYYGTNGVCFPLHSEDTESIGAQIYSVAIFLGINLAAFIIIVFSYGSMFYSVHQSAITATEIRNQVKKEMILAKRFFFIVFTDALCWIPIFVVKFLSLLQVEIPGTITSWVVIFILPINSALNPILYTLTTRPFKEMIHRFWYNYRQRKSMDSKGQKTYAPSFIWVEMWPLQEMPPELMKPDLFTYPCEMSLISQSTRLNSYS
RXFP1 agonist = qHTS Assay for Agonists of the Relaxin Receptor RXFP1. HEK293T-RXFP1 cAMP TR-FRET, 30 min; response scale: percent of porcine relaxin response, buffer zero. AID 2676, 2010. 0.3% of 370,000 active. Potency, µM (top dose mostly 57.5 µM), inactives show at the top dose activation, actives largely listed as activators. Relaxin receptor 1 (Homo sapiens), Q9HBX9; active = well fitted activation curve with a large enough effect; inconclusive = small, poorly fitted or top-dose-only effect; note: potency is the fitted concentration of half-maximal effect; nearly all actives have a fitted effect of over 60% in size
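Agonist response is measured as cAMP accumulation in an RXFP1-transfected HEK293T line under PDE4 inhibition. Values are scaled between buffer-only and 29 nM porcine relaxin, and EC50s come from standard Hill equation fits.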
* = called active by the depositor; i = inactive; ? = inconclusive; . = no result given. Sampled rows, rich in hits. Any-hit rate of the full collection: about 1.7%. % is set by controls: 0 for no effect and ±100 for the full control effect.

SMILES	KCNH2 WT inh	KCNH2 3.1 inh	Akt phos inh	RXFP1 antag	RXFP1 agonist
c1ccc(C2=NNC(c3ccccn3)=NN2)nc1	-3	-6	i	-4	-1%
CC(NC(=O)c1ccco1)C(=O)O (stereo not drawn)	-5	-116*	i	.	0%
Cc1c(N=c2scc(-c3ccccc3)n2C)c(=O)n(-c2ccccc2)n1C	0	-48	i	-10	0%
O=C(Nc1ccc(-c2nc3cc(Cl)ccc3c(=O)o2)cc1)c1ccco1	2	9	i	-66*	1%
CCc1nnc(NS(=O)(=O)c2ccc(NC(=O)c3cccc4ccccc34)cc2)s1	i	-5	i	5	0%
Cc1ccccc1OCC(=O)Nc1ccc([N+](=O)[O-])cc1	-169*	-3	i	-17	-2%
COc1cc(CC(=O)Nc2nccs2)cc(OC)c1OC	-4	-3	i	0	-1%
CC(C)N(C)C(=O)c1ccc(OC2CCN(CCc3ccccc3)CC2)cc1	14	-87*	i	-3	-1%
O=C(NCc1ccco1)c1ccc2c(c1)N(Cc1ccc(F)cc1)C(=O)c1ccccc1S2=O (stereo not drawn)	.	.	.	.	-1%
CNC(=S)N/N=C/c1cc(Br)cc(Br)c1O	-7	-4	i	5	-2%
N#Cc1ccc(OCC(O)CN2CCN(CC(O)COc3ccc(C#N)cc3)CC2)cc1 (stereo not drawn)	-147*	-107*	i	-9	-1%
Cn1ncc2c(N3CCOCC3)ncnc21	18	1	i	-7	3%
NS(=O)(=O)c1ccc(CCNC(=O)CCCCCNc2nc(=S)[nH]c3ccccc23)cc1	.	.	.	.	11%
CC(C)(C)c1cc(NC(=O)COC(=O)c2ccc(O)cc2O)n(-c2ccccc2)n1	-10	6	i	1	0%
COc1cccc(C(=O)Nc2nc3ccccc3[nH]2)c1	-2	5	i	6	2%
OCC1(Cc2ccc(F)cc2F)CCCN(Cc2ccc(Cl)cc2)C1 (stereo not drawn)	12	-40	i	-61*	0%
CCCCN(c1ccccc1)c1ncnc2nc[nH]c12	21	10	i	.	-1%
Cc1ccccc1CNC(=O)Nc1cccs1	-3	0	i	-9	1%
O=C(Nn1c(-c2ccc(Br)cc2)nc2ccccc2c1=O)c1cccnc1	-1	-23	i	-9	3%
Cn1c(=O)c2c(ncn2CC(=O)N2CCN(S(=O)(=O)c3ccccc3)CC2)n(C)c1=O	4	13	i	1	13%
COC(=O)Cc1c(C)c2c(O)cc(C)cc2oc1=O	-3	2	.	33	16µM*
COCCn1c(=S)[nH]c2ncccc2c1=O	-3	6	-109%*	6	2%
COc1ccc(CC(=O)NCCN2CCCC2)cc1	4	0	-121%*	4	-1%
O=C(NCCCn1ccnc1)/C(=C/c1ccc(Cl)cc1)NC(=O)c1ccccc1	-129*	-105*	i	1	-3%
S=c1nc(SCc2ccccc2)[nH]c2ccccc12	?	-128*	i	16	28µM*
SMILES	KCNH2 WT inh	KCNH2 3.1 inh	Akt phos inh	RXFP1 antag	RXFP1 agonist
CCN(C(=O)c1ccc(=O)[nH]c1)c1c(N)n(Cc2ccccc2)c(=O)[nH]c1=O	7	-5	i	4	1%
COc1cccc(C(=O)c2c[nH]c(C(=O)NCc3ccco3)c2)c1	1	.	-112%*	-9	1%
COc1ccc(C(=O)N(CN2CCCC2=O)c2ccccc2OC)cc1OC	-2	3	-111%*	-5	-1%
COC(=O)c1cc(C)nc2c1c(=O)nc(SCc1c(C)cc(C)cc1C)n2C1CC1	.	.	.	-18	3%
COc1ccccc1NC(=O)CN1CCN(CC(=O)Nc2ccc(OCc3ccccc3)cc2)CC1	-25	-79*	i	-1	0%
Cc1nc(SC(C(N)=O)c2ccccc2)c(C#N)c(C)c1C (stereo not drawn)	-1	3	i	-4	3%
O=C(Nc1ccccc1)c1ccc(NCCN2C(=O)CCC2=O)c([N+](=O)[O-])c1	0	24	i	-23	1%
Cc1cccc(Nc2nnc(SCC(=O)Nc3ncc(C(F)(F)F)cc3Cl)s2)c1C	8	10	i	-9	0%
O=C(NNc1ccccc1F)c1ccccc1	1	-8	i	-5	1%
CC(C)NC(=O)c1ccccc1N(Cc1ccccc1)S(C)(=O)=O	-25	-75*	i	9	0%
COc1cc(NC(=O)CCc2nnc3ccc(N4CCN(c5cccc(OC)c5)CC4)nn23)cc(OC)c1	5	-47	i	4	16µM*
CCOc1ccc2c(c1)c(=O)c(S(=O)(=O)c1ccc(C)cc1)cn2CC(=O)Nc1ccc(C)cc1	.	.	.	.	1%
COC(=O)c1ccc(CSc2nnc(NC(=O)c3cc4c(s3)CCCC4)s2)cc1	1	2	i	-7	17%
O=C(Cn1cnc2nc3c(cc2c1=O)CCCC3)N1CCN(c2ccccc2)CC1	.	.	.	-8	2%
CC(/C=N/NC(=O)c1cnccn1)=C\c1ccco1	3	-19	i	-12	1%
CCN(CC)S(=O)(=O)c1cccc(C(=O)OCC(=O)Nc2ccc3c(c2)c2ccccc2n3CC)c1	-119*	9	i	24	3%
O=C(COc1ccc2ccccc2c1)N1CCN(C(=O)c2ccco2)CC1	-1	-7	i	-84*	3%
O=C(CN1C2CCC1CC(NC(=O)Nc1ccccc1)C2)NCc1ccco1 (stereo not drawn)	1	-3	-107%*	-11	1%
Cc1ccc(NC(=O)COc2ccc(/C=N/NC(=O)CSCc3ccccc3)cc2)cc1	4	-10	i	-15	-1%
COc1ccc(C(=O)c2c[nH]c(C(=O)NCc3ccco3)c2)cc1	-12	27	i	-8	1%
COc1ccc2c(c1)C(=O)N1[C@H]3c4cc(Cl)ccc4OC[C@@H]3[C@H](c3ccccc3)[C@]1(C)C(=O)N2	-32	-85*	i	.	.
Clc1cccc(-c2cc3nc4c(c(NCc5ccco5)n3n2)CCCC4)c1	-21	-101*	i	-15	2%
